# Screens as filed in PubChem.
# MazEF act – increases E. coli MazEF RNase cleavage of RNA | AID 504720 | P0AE70 | activation, % at 20 µM | 0.32% of 350,000 active | FAM/BHQ RNA-DNA oligo cleavage fluorescence, 5 h; in the data active = activation above about 50%
# Anthrax LF inh2 – anthrax lethal factor protease inhibition; P15917; multiplex microsphere protease cleavage assay, LF; inhibition, % at 10 µM; 0.12% of 360,000 active; AID 588501; also: plate controls were buffer without enzyme for full effect and enzyme alone for no effect
# Bead autofluor – flagged as autofluorescent in microsphere protease counterscreen; compound autofluorescence counterscreen, microsphere flow cytometry; active compounds read high; 3.1% of 360,000 active; AID 624483; fluorescence intensity (test concentration not listed); in the data active = fluorescence intensity above about 16000; inconclusive = no clear call, values can overlap the other calls
# BoNT-A LC inh2 – inhibitors of Botulinum neurotoxin A light chain protease; 0.17% of 360,000 active; AID 588499; multiplex microsphere protease substrate cleavage, flow cytometry; inhibition, % at 10 µM; also: plate controls were buffer without enzyme for full effect and enzyme alone for no effect
# BoNT-F LC inh – BoNT F light chain protease inhibition; Multiplex microsphere protease cleavage assay, flow cytometry; AID 588497; 0.22% of 360,000 active; inhibition, % at 10 µM; in the data active = inhibition above about 35%, passing the limit was not always enough; inconclusive = no clear call, values can overlap the other calls; also: plate controls were buffer without enzyme for full effect and enzyme alone for no effect
# * = called active by the depositor; i = inactive; ? = inconclusive; · = not tested or not shown; ! = repeats disagree. Shown are actives, neighbours in structure and some others; about 3.7% of the full set was active somewhere. Rule as the data show it, unless noted: active = inhibition above about 30%; inconclusive = no clear call, values can overlap the other calls; inactive = below that.
SMILES,MazEF act,Anthrax LF inh2,Bead autofluor,BoNT-A LC inh2,BoNT-F LC inh
COc1ccc(-c2nnc(SCCC(=O)O)n2-c2ccccc2)cc1OC,0,-2,25005*,-5,-8
Nc1nnc(SCc2ccc(F)cc2)n1-c1ccccc1,-5,1,21997*,-8,-7
COc1ccccc1-c1cccc([C@@H]2C[C@H]3[C@H](CON3C)CN2S(=O)(=O)c2ccccc2C)c1,-1,-4,3625,0,-7
CSc1ccccc1N1CCN(C(=O)Nc2ccc3c(c2)NC(=O)CO3)CC1,5,-9,21233*,?,0
COc1ccc(C(CC(=O)O)NC(=O)c2cccs2)cc1 (stereo unspecified),-2,-7,16500*,-2,-6
CCOC(=O)CSc1nnc(Cc2cc(=O)[nH]c(=O)[nH]2)n1-c1cccc(OC)c1,-6,-14,21403*,?,-1
COc1cc(C2NC(=O)NC(C)=C2C(C)=O)cc(OC)c1OC (stereo unspecified),-6,0,4234,0,-3
O=C(NCc1ccc2c(c1)OCO2)c1cccc([N+](=O)[O-])c1,8,0,2511,0,2
CC(=O)C1=CCC(c2cccc(Cl)c2)N(S(=O)(=O)c2ccc(C)cc2)C1 (stereo unspecified),·,-5,5560,-1,4
C[C@H](N)c1nnc(SCC(=O)N(C)C)o1,10,-1,20911*,-2,-2
Cn1c(=O)c2c3c(sc2n2cnnc12)CCC3,-2,-1,3279,0,-2
O=C(/C=C/c1c(Cl)cccc1Cl)NCCc1ccccc1,0,-1,20277*,1,2
CN1CCc2nc3sc(C#N)c(N)c3c(-c3cccs3)c2C1,14,-1,19864*,15,-12
COc1ccc(CC(=O)Nc2nc(OCCN3CCCC3=O)cnc2-c2cccc(C(F)(F)F)c2)cc1,·,-2,3805,0,0
NS(=O)(=O)c1ccc(CCNC(=O)CSc2nc3c(sc(=S)n3-c3ccccc3)c(=O)[nH]2)cc1,6,-1,3496,0,-2
COc1ccc(-n2nc(C(=O)NCC(=O)NCc3ccco3)c3ccccc3c2=O)cc1,3,-2,5918,0,-4
Cc1cc(OCC(=O)OCC(=O)NC2CCS(=O)(=O)C2)ccc1Cl (stereo unspecified),0,-6,3521,0,3
COc1ccccc1NC(=O)CSc1nnc(Cc2cccn2C)n1CCc1ccccc1,-1,-3,24958*,-4,-7
CCN1CCN(S(=O)(=O)Cc2ccccc2Cl)CC1,5,-1,6454,-1,-1
COCCCn1c(Cc2ccccc2)nnc1SCC(=O)N1CCCCC1,-13,0,22748*,-2,-2
Cc1cc(NC(=O)CSc2nnc(CNc3cccc(C(F)(F)F)c3)n2Cc2ccco2)no1,5,-4,17703*,-3,-6
O=C(NCc1cccs1)C1CCCN(c2nc3ccccc3o2)C1 (stereo unspecified),6,1,16144*,1,1
CCOC(=O)c1c(C2COc3ccccc3O2)csc1NC(=O)c1ccco1 (stereo unspecified),-10,0,21244*,-1,0
CCOC(=O)C1=CCN(S(=O)(=O)c2ccccc2F)C1c1ccccc1 (stereo unspecified),·,2,5424,0,-6
Cc1ccc(NC(=O)c2ccc(C)cc2)cc1,6,-4,4318,0,-9
SMILES,MazEF act,Anthrax LF inh2,Bead autofluor,BoNT-A LC inh2,BoNT-F LC inh
CCOC(=O)N1CCN(C(=O)c2cccn3c(=O)c4cc(Cl)ccc4nc23)CC1,-5,-2,7547,1,5
CCn1c(=O)cc(SCC(=O)N2CCC(C)CC2)c2ccccc21,-2,0,15393,?,4
COc1ccccc1N1CCN(C(=O)C2C3C=CC4(CN(Cc5ccccc5Cl)C(=O)C24)O3)CC1 (stereo unspecified),8,0,20591*,0,-1
COc1ccccc1NC(=O)CSc1nnc(C2CCCCC2)n1N,4,0,5025,0,1
COC(=O)c1cn(C(=O)c2ccc(C)cc2)c2ccccc12,-6,-2,2725,0,-4
CC(C)N1C(=O)NC2NC(=O)N(C(C)C)C21 (stereo unspecified),·,-2,6007,0,0
Fc1ccc(Cn2cnc3ccccc32)cc1,0,-2,3812,0,6
Cc1ccc(N2CN=c3s/c(=C\c4ccccn4)c(=O)n3C2)cc1,-10,1,18880*,?,4
O=C1N/C(=C/c2cccn2-c2ccc(F)cc2)C(=O)N1Cc1ccccc1,7,-4,23854*,?,-3
CCNC(=O)C1(C)CCCN(C(=O)c2ccc(F)c(C)c2)C1 (stereo unspecified),·,-5,3668,0,9
NC(Cc1ccc(F)cc1)c1csc(NC(=O)NC(c2ccccc2)c2ccccc2)n1 (stereo unspecified),·,-3,4430,-1,-24
Nc1cc2c([N+](=O)[O-])cccc2o1,0,-4,4579,3,38*
COc1ccc(Cl)cc1NC(=O)CN(C)CC(=O)Nc1cc(OC)c(OC)c(OC)c1,1,3,3979,1,?
NC(Cc1ccc(C(F)(F)F)cc1)c1csc(NC(=O)NCCc2ccccc2)n1 (stereo unspecified),·,-4,2755,0,-17
C=C(C)CSc1nc2sc3c(c2c(=O)n1C1CCCCC1)CCN(C)C3,7,13,7245,33*,-4
O=S(=O)(c1cccc(Cl)c1)N1CCCC1,1,-1,24145*,-1,-2
CSCCC(NC(=O)c1ccccc1Br)C(=O)NNC(=O)C1COc2ccccc2O1 (stereo unspecified),7,1,3681,0,-12
O=C(COc1ccc(F)cc1)Nc1nnc(-c2ccncc2)s1,-7,-4,18059*,-3,-8
CCC(CC)CC1CN2CCc3cc(OC)c(OC)cc3C2CC1(O)CC (stereo unspecified),-1,-7,4182,0,-9
CCN1CCc2c(sc(NC(=S)NC(=O)c3ccc(Cl)cc3)c2C(N)=O)C1,11,1,16287*,-14,?
Cc1nn(CC(C)C)c(Cl)c1C(=O)NCC1CCCO1 (stereo unspecified),7,4,3514,0,4
COc1ccccc1C(=O)N/C(N)=N/c1nc2ccccc2o1,61*,-2,4231,0,-2
COc1ccc(-n2c(COc3ccccc3)nnc2SCc2ccc(C#N)cc2)cc1,-2,-7,19781*,0,-2
CCN(CC)S(=O)(=O)c1ccc(C(=O)OCCN2C(=O)c3cccc4c(N5CCOCC5)ccc(c34)C2=O)cc1,i,28,7204,35*,20
COc1ccc(S(=O)(=O)Nc2ccc3ccccc3c2)cc1C,5,1,25259*,-4,-6
